From PubChem BioAssay AID602163 (The Scripps Research Institute Molecular Screening Center, 2012)
Hit rate of the full screen: of about 360,000 compounds, about 1,100 (0.31%) were called active. Many of the other results were omitted from the sample, so actives are more common in it than they were. Values without a mark were called inactive. Cut-off read from the data, not from the text of the source: active = activation above about 7.5%; inactive = the rest.

The compounds below were run on Methionine sulfoxide reductase A (Bos taurus) (assay: activation of methionine sulfoxide reductase A – biochemical, absorbance, bovine, HTS, primary screen (AID 602163;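 note: 0% = vehicle and 100% = reference activator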)). Details: purified bovine MsrA, absorbance read-out; at 10.6 µM; stronger effect = higher value.

Question: How did the activation turn out when `O=C(N[C@@H](Cc1c[nH]c2ccccc12)C(=O)O)OCC1c2ccccc2-c2ccccc21` was run?
Answer: 0.63%

Question: With `CC(=O)NC(Cc1c[nH]c2ccccc12)C(=O)O` (stereo not drawn) as the compound, how does the activation read?
Answer: 9.9% (active)

Question: How did the activation turn out when `CC(=O)NC(Cc1c[nH]c2ccccc12)C(=O)NCCc1ccccc1` (stereo not drawn) was run?
Answer: -3.82%

Question: With `NS(=O)(=O)c1cccc(NC(=O)CC23CC4CC(CC(Br)(C4)C2)C3)c1` as the compound, how does the activation read?
Answer: -2.66%

Question: How did the activation turn out when `C#CCO[C@@H]1C[C@H](n2cnc3c(=O)[nH]c(NC(=O)C(C)C)nc32)O[C@@H]1CO` was run?
Answer: -0.46%

Question: With `COc1cc(NC(=O)c2ccccc2)c(OC)cc1NC(=O)Cc1ccccc1` as the compound, how does the activation read?
Answer: 0.53%

Question: How did the activation turn out when `O=C(NC1=CC(=O)c2ccccc2C1=O)c1ccccc1` was run?
Answer: 18.2% (active)

Question: Which activation does the source give for `C/C(=N\NC(=O)c1ccc(C)cc1)C1C(=O)c2ccccc2C1=O` here?
Answer: -5.75%

Question: `O=C(CSCc1c(Cl)cccc1Cl)NN1C(=O)c2ccccc2C1=O` was tested. Which activation did it give?
Answer: -2.13%

Question: How did the activation turn out when `O=C(COC(=O)Cc1ccc(Br)cc1)Nc1ccc(N2CCOCC2)cc1` was run?
Answer: -1.14%

Question: Which activation does the source give for `O=C(CSc1n[nH]c(-c2cccs2)n1)N1CCCCC1` here?
Answer: 8.31% (active)

Question: Which activation does the source give for `O=C(CSc1ncccn1)N1CCCC1` here?
Answer: -3.29%

Question: Which activation does the source give for `Cn1c(SCC(=O)N2CCCC2)nnc1-c1cccs1` here?
Answer: -0.73%

Question: With `CCCCn1c(N)c(N(CC(C)C)C(=O)CSc2ccc([N+](=O)[O-])cc2)c(=O)[nH]c1=O` as the compound, how does the activation read?
Answer: -3.75%

Question: How did the activation turn out when `COc1ccc([C@H]2CC(=O)C=C(/C=C/c3ccc(Cl)cc3)C2)cc1` was run?
Answer: -1.21%

Question: Which activation does the source give for `COc1ccc([C@H]2CC(=O)C=C(/C=C/c3ccccc3)C2)cc1` here?
Answer: 8.06% (active)

Question: For `COc1ccc([C@H]2CC(=O)C=C(c3ccc(C)cc3)C2)cc1`, which activation is on record?
Answer: -3.05%

Question: With `O=C(Nc1cccn(Cc2c(Cl)cccc2Cl)c1=O)c1ccc(Cl)cc1` as the compound, how does the activation read?
Answer: 2.68%

Question: How did the activation turn out when `CC(Sc1nnc(CNC(=O)c2ccccc2F)n1C)C(=O)Nc1nccs1` (stereo not drawn) was run?
Answer: 0.09%

Question: For `O=C(O)c1ccccc1-c1ccccc1C(=O)Nc1cccc2ccccc12`, which activation is on record?
Answer: 11.4% (active)

Question: Which activation does the source give for `O=C(Nc1ccccc1F)c1ccccc1-c1ccccc1` here?
Answer: -1.97%

Question: `O=C(O)c1ccccc1-c1ccccc1C(=O)NCCc1ccccc1` was tested. Which activation did it give?
Answer: -13.5%

Question: With `O=C(O)c1ccccc1-c1ccccc1C(=O)Nc1nccs1` as the compound, how does the activation read?
Answer: -2.03%

Question: For `O=C(O)c1ccccc1-c1ccccc1C(=O)Nc1ccccc1Br`, which activation is on record?
Answer: -10.3%

Question: `O=C(O)c1ccccc1NC(=O)c1ccccc1-c1ccccc1C(=O)O` was tested. Which activation did it give?
Answer: 7.87% (active)

Question: `N#Cc1ccc(OCCN2C(=O)NC3(CCSC3)C2=O)cc1` (stereo not drawn) was tested. Which activation did it give?
Answer: -0.26%

Question: For `CC(C)(C)N1C(=O)c2c(C(=O)OCc3ccccc3)[nH]c(-c3ccccc3)c2C1=O`, which activation is on record?
Answer: -2.85%

Question: How did the activation turn out when `CCC(C)CCN1CCN=C1N(C)C` (stereo not drawn) was run?
Answer: -6.93%

Question: Which activation does the source give for `COc1cc(NC(=O)COC(=O)c2ccc([N+](=O)[O-])s2)cc(OC)c1OC` here?
Answer: 10.6% (active)

Question: How did the activation turn out when `S=c1[nH]nc(Nc2ccccc2)s1` was run?
Answer: 3.66%

Question: Which activation does the source give for `CC(=O)Nc1ccc(NC(=O)C2CCCN(S(=O)(=O)c3ccc(Cl)cc3)C2)cc1` (stereo not drawn) here?
Answer: -1.47%

Question: `O=C(O)/C=C/c1cn(Cc2ccccc2)nc1-c1cccs1` was tested. Which activation did it give?
Answer: 9.05% (active)

Question: `COc1ccc(C(CNC(=O)c2cccnc2SC)N2CCOCC2)cc1` (stereo not drawn) was tested. Which activation did it give?
Answer: -1.39%

Question: With `FC(F)(F)c1ccc(-n2cn[nH]c2=S)cc1` as the compound, how does the activation read?
Answer: 4.3%

Question: How did the activation turn out when `CCn1c(=S)[nH]c2sc3c(c2c1=O)CCCCC3` was run?
Answer: 1.11%

Question: For `Cc1ccc2c(CC(=O)NCc3cccs3)coc2c1`, which activation is on record?
Answer: -2.6%

Question: With `O=C(OCC(=O)N1CCN(c2ccccc2)CC1)c1ccc([N+](=O)[O-])s1` as the compound, how does the activation read?
Answer: 8.9% (active)

Question: With `Cc1nc(NNC(=O)c2ccccc2)cc(-c2ccccc2)n1` as the compound, how does the activation read?
Answer: 1.76%

Question: `O=C(NCc1ccccc1)C1c2ccccc2OCC(=O)N1C1CC1` (stereo not drawn) was tested. Which activation did it give?
Answer: 8.21% (active)

Question: With `S=c1[nH]nc(NCCc2ccccc2)s1` as the compound, how does the activation read?
Answer: 10.4% (active)

Question: `Cc1ccccc1NC(=O)c1nn(-c2ccc(F)c(F)c2)ccc1=O` was tested. Which activation did it give?
Answer: 0.66%

Question: `O=c1oc2ccc(C#CC3(O)CCCCC3)cc2cc1-n1cc(-c2ccsc2)nn1` was tested. Which activation did it give?
Answer: -0.09%

Question: Which activation does the source give for `COc1ccc(Cl)cc1NS(=O)(=O)c1cccc(C(=O)NC2CCC(O)CC2)c1` (stereo not drawn) here?
Answer: -0.8%

Question: `COc1ccc(NC(=O)COC(=O)CNC(=O)C2CCCCC2)cc1` was tested. Which activation did it give?
Answer: -4.73%

Question: With `Nc1ccn(C2CC(O)C(CO)O2)c(=O)n1` (stereo not drawn) as the compound, how does the activation read?
Answer: -1.31%

Question: For `CC(C)CCNC(=O)C1CCC(CNc2c(N3CCC(C)CC3)c(=O)c2=O)CC1` (stereo not drawn), which activation is on record?
Answer: -7.85%

Question: `Cc1ccc(NC(=O)c2cc([N+](=O)[O-])ccc2Cl)c(O)c1` was tested. Which activation did it give?
Answer: -10%

Question: How did the activation turn out when `O=C(NC1CCc2ccccc21)C12CN(Cc3ccccc3)CC1C(c1cccc([N+](=O)[O-])c1)=NO2` (stereo not drawn) was run?
Answer: -4.81%

Question: For `O=S1(=O)C=C(SCCN2CCCC2)c2ccccc21`, which activation is on record?
Answer: 3.43%

Question: `COc1ccc(S(=O)(=O)N2CCOCC2)cc1NC(=O)Cc1coc2cc(C)ccc12` was tested. Which activation did it give?
Answer: -1.58%

Question: Which activation does the source give for `CCOc1ccc(C(C)=O)cc1COC(=O)CN1C(=O)NC2(CCCC2)C1=O` here?
Answer: -2.45%

Question: Which activation does the source give for `CN(C)S(=O)(=O)c1ccc(NC(=O)COC(=O)c2n[nH]c3ccccc23)cc1` here?
Answer: 14.2% (active)

Question: Which activation does the source give for `COC(=O)CN1C(=O)C(O)=C(C(C)=O)C1c1ccc([N+](=O)[O-])cc1` (stereo not drawn) here?
Answer: 8.27% (active)

Question: With `COc1ccc(C(=O)OCC(=O)c2ccc(C)c(S(=O)(=O)N3CCOCC3)c2)cc1OC` as the compound, how does the activation read?
Answer: -4.43%

Question: `Nc1[nH]c(=S)nc2nc(-c3ccccc3)c(-c3ccccc3)nc12` was tested. Which activation did it give?
Answer: 4.05%

Question: With `CCCNCc1cc(OCC)c(OCC(=O)Nc2ccccc2)cc1Br` as the compound, how does the activation read?
Answer: -1.95%

Question: With `Cn1nnnc1SCC(=O)N1CCN(C(c2ccccc2)c2ccccc2)CC1` as the compound, how does the activation read?
Answer: -4.74%

Question: How did the activation turn out when `O=C(Nc1ccc2c(c1)OCCO2)C(c1ccc(F)cc1)N1CCCCC1` (stereo not drawn) was run?
Answer: -9.07%

Question: `CCN(CC)S(=O)(=O)c1ccc(OC(C)C)c(N)c1` was tested. Which activation did it give?
Answer: -3.46%

Question: How did the activation turn out when `COc1ccc(NC(=O)CSc2nnnn2-c2cccc(OC)c2)cc1` was run?
Answer: -2.59%

Question: Which activation does the source give for `O=C(Nc1c(Br)cc2c(c1Br)Cc1cc([N+](=O)[O-])ccc1-2)C(Cl)Cl` here?
Answer: -0.8%

Question: With `CN1CCN(c2ccc3c(c2)OC[C@H](Cc2ccccc2)NS3(=O)=O)CC1` as the compound, how does the activation read?
Answer: -2%

Question: With `COc1ccc(C(CNC(=O)c2cc3c(s2)CCCC3)N2CCOCC2)cc1` (stereo not drawn) as the compound, how does the activation read?
Answer: 9.37% (active)
